# Most compounds without a hit are left out; they make up all but 2.9% or so of the library.
# ATXN2 expr inh: ATXN2 expression inhibition. HEK-293 ATXN2-luciferase reporter, luminescence, 24 h. Potency, µM (top dose mostly 57 µM), for inactives: top-dose activity change, negative = inhibition, hits mostly inhibitors. 360,000 compounds, 0.72% hits. AID 1745845; further: on the % scale 0 is the no-effect control and ±100 the full control effect; nearly all actives have a fitted effect of over 55% in size
#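 ATXN2-luciferase reporter cells (luciferase flanked by upstream and downstream ATXN2 gene portions) were treated 24 h at 37 °C with compounds at up to 57 uM. SteadyGlo luminescence gave expression; GF-AFC fluorescence gave viability.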
# ATXN viability: reduces viability in counter-screen for ATXN expression inhibitors; S2 cells (HEK-293 line with an ATXN2-luciferase reporter) viability, CellTiter-Fluor protease fluorescence, 24 h; Potency, µM (doses to about 56.7 µM), actives largely listed as cytotoxic; 400,000 compounds, 0.49% hits; AID 651635; further: nearly all actives have a fitted effect of over 40% in size
# A549 viability: counter-screen for Nrf2 inhibitors: cytotoxicity in A549 cells; A549 ARE-Fluc cells, CellTiter-Fluor viability, 18-24 h; Potency, µM (titrated, usually from 46 µM), without a hit: top-dose activity change, negative = cytotoxicity, usual class: inhibitors; 390,000 compounds, 0.16% hits; AID 504648; further: on the % scale 0 is the no-effect control and ±100 the full control effect
#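 Cytotoxicity counterscreen: CellTiter-Fluor fluorescence was measured in A549 ARE_Fluc cells after 18-24 h of compound exposure in a concentration series. The subsequent BugLite luminescent read reports ARE-luciferase activity.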
# Nrf2 inh: Nrf2 pathway inhibition; A549 ARE-Fluc reporter, luciferase luminescence, 18-24 h; Potency, µM (highest dose often 46 µM), without a hit: top-dose activity change, negative = inhibition, most hits filed as inhibitors; 360,000 compounds, 2.1% hits; AID 504444; further: on the % scale 0 is the no-effect control and ±100 the full control effect; nearly all actives have a fitted effect of over 60% in size
#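 In this cell-based qHTS, ARE-driven firefly luciferase in A549 cells reports Nrf2 activity; the luminescent signal after BugLite lysis is the measured value, with a prior CellTiter-Fluor read for cell health.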
# Nrf2 activator: activators of Nrf2 (ARE) signaling; AID 624171; Potency, µM (doses to about 46.1 µM), for inactives: top-dose activation, usual class: activators; 410,000 compounds, 0.31% hits; AREc32 ARE-luciferase reporter (MCF7-derived line), luminescence, 24 h; further: % of control where 0% means no effect; nearly all actives have a fitted effect of over 65% in size
#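 Steps: seed AREc32_Fluc cells (1000/well, 5% FBS OPTI-MEM); incubate overnight at 37 deg C; add 23 nL compound; incubate 24 hr; add Steady-Glo; hold 30 min RT; read luminescence.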
# Starred values were filed as active, the others as inactive; i = inactive; ? = inconclusive; / = no result given; ! = not active in a repeat; [ ] = dose if it differs, or a comment. The call rests on the fitted dose curve; in most records, active means well fitted curve in the direction sought with a large enough effect; inconclusive means small, poorly fitted or top-dose-only effect, or another doubt; inactive means no such curve, though single readings can be large; an effect the other way counts as inactive or inconclusive. Potency means the concentration at half of the fitted maximal effect.
SMILES,ATXN2 expr inh,ATXN viability,A549 viability,Nrf2 inh,Nrf2 activator
CCCCc1c(-c2cccc(OC)c2)ncn1CCc1ccccc1OC,22µM*,/,/,/,-3%
CCOC(=O)Cc1csc(/N=C/c2c(O)n(-c3ccccc3C(F)(F)F)c(=O)c3ccccc23)n1,-15%,/,-20%,13µM*,-1%
CN1CC(c2ccccn2)C2(SC(=S)N(Cc3ccccc3)C2=O)C12C(=O)Nc1ccccc12 (stereo unspecified),?,?,0%,23µM*,2%
CC(C)C[C@H](NC(=O)OC(C)(C)C)C(=O)N/N=C/C1=Cc2ccccc2OC1C (stereo partly specified),?,?,?,21µM*,3%
Cc1cccc(-c2nnc(-c3cccc(NC(=O)Cc4cccs4)c3)o2)c1,48%,i,?,21µM*,4%
COC(=O)c1c(NC(=O)/C=C/c2ccco2)sc2c1CCC2,-4%,i,1%,16%,1.4µM*
CCCCn1c(SCc2nnc(-c3ccccc3)o2)nc2c1c(=O)n(C)c(=O)n2C,-13%,i,-14%,10µM*,2%
CCc1nc2ccc(C(=O)Nc3cc(-c4ccccc4)ccc3OC)cn2c1N(CCN(C)C)CC1CC1,?,28µM*,/,/,-3%
CCOCCCNC(=O)c1ccc(-n2c(-c3ccccc3)cc3c2CCC(C)C3)cc1 (stereo unspecified),/,/,-3%,?,?
Cc1cc(O)c(NC(=O)c2ccco2)cc1C,47%,i,4%,?,13µM*
Cc1c(-c2cc(Br)ccc2O)nc2cc3c(cc2c1C)OCO3,56%,i,-2%,14%,6%
COc1ccc(-c2cnc(SCC(=O)Nc3nc(C(C)(C)C)cs3)n2Cc2ccco2)cc1,-13%,i,-15%,21µM*,8%
O=C(Cc1ccsc1-c1ccccc1)NO,-34%,?,-5%,23%,15%
COc1ccc(-c2cc(C3C4C=CCCC4(C)C(=O)N3Cc3ccccc3)ccc2F)cc1OC (stereo unspecified),/,/,3%,?,/
Cc1ccc(C(=O)C[n+]2cc(-c3ccc(C)cc3)n3c2CCCCC3)cc1,?,?,-3%,?,2%
Cc1[nH]c(-c2ccc(F)cc2)cc1C(=O)N1CCN(c2ccccc2)CC1,?,i,?,?,3%
COc1ccc(-c2csc(NCCc3nc4cc(Cl)c(N5CCCCC5)cc4n3CCOCCO)n2)cc1,?,?,-5%,-10%,3%
COc1ccc(-c2c(C)nn3c4c(cnc23)C(=O)CC(c2ccccc2)C4)cc1 (stereo unspecified),-3%,i,-1%,-9%,0%
CCC(=O)N1CCN(c2ccc(NC(=O)COc3ccc(C)cc3C)cc2)CC1,-35%,?,-7%,?,0%
CC(=O)C1=C(c2ccc(Br)cc2)C(=O)c2ccccc2C1=O,3.5µM*,7.1µM*,-4%,?,-2%
Cc1cccc(N2CCN(C(=O)c3cc(=O)[nH]c4ccccc34)CC2)c1C,-17%,i,-3%,3%,-1%
Cc1cc(C)cc(NC(=O)C2CCN(S(=O)(=O)c3ccc4c(c3)NC(=O)C(C)S4)CC2)c1 (stereo unspecified),-38%,?,-16%,-16%,1%
Cc1ccc(C(NC(=O)NC(C)c2ccccc2)C(Cl)(Cl)Cl)cc1F (stereo unspecified),?,?,?,16µM*,1%
Cc1cccc(NC(=O)c2sc3nc4c(cc3c2N)CN(C(C)C)CC4)c1,?,?,-14%,16µM*,4%
O=C(C(Br)=Cc1ccccc1)c1ccccc1,20µM*,?,-2%,11%,?
SMILES,ATXN2 expr inh,ATXN viability,A549 viability,Nrf2 inh,Nrf2 activator
Cc1cccc(NC(=O)c2cccc(N3C(=O)CCC3=O)c2)c1,-3%,i,1%,8%,-1%
O=C(C(Cl)Cl)N1CCN(Cc2ccc3c(c2)OCO3)CC1,/,i,-3%,-20%,8%
Cc1c(S(=O)(=O)N2CCC(C)CC2)c(=O)n(C)c(=O)n1C,18%,i,-4%,4%,0%
O=C1CCCC1C(=O)Nc1ccc2ccccc2c1 (stereo unspecified),/,i,-4%,-1%,4%
Cc1ccc(C(C#N)c2ccc(C(=O)c3ccc(F)cc3)cc2)cc1 (stereo unspecified),-17%,i,-1%,26µM*,4%
O=C(Nc1ccccc1)Nc1ccc(-c2ccc(C(=O)[C@H]3CCC[C@H]3C(=O)O)cc2)cc1,26%,/,/,/,/
OCCC1CN(C2CCC2)CCN1Cc1ccc(F)c(F)c1 (stereo unspecified),-2%,?,10%,9%,0%
COc1ccc(-n2nnnc2S(=O)(=O)CC(=O)N2CCCCC2)cc1,13µM*,10µM*,?,26µM*,-4%
Cc1ccc(-c2ccccc2[C@@H]2C[C@H]3CN(C)C(=O)[C@]34CCCN24)o1,?,i,-1%,?,0%
Cc1cc(N2CCC(C(=O)N3CCN(c4cccc(C)c4C)CC3)CC2)n2ncnc2n1,-39%,i,11%[1.84 µM],15µM*,0%
CCc1c(C)nc2ncnn2c1NCCc1ccc(OC)c(OC)c1,-2%,i,0%,/,0%
CN1CCC(=C2c3ccccc3CCc3cccnc32)CC1,-8%,i,/,/,/
CCSc1nc2ccccc2n1C(=O)/C=C\c1ccc(OC)c(OC)c1,13µM*,?,?,?,?
O=C(NCc1ccccc1F)c1sc2ncccc2c1-n1cccc1,-11%,?,1%,/,5%
O=c1[nH]c(C2CCN(S(=O)(=O)c3cccc(Cl)c3)CC2)nc2c1nnn2Cc1ccccc1,-10%,i,?,15µM*,5%
O=C(CN1C2=NCCN2c2ccccc21)C12CC3CC(CC(C3)C1)C2,-16%,?,?,/,2%
CCOC(=O)N1CCN(C(=O)c2ccc(CSc3ccc(Cl)cc3)cc2)CC1,-29%[11.3 µM],?,-24%,18µM*,5%
CCCCSc1nnc([C@@H](NC(=O)OC(C)(C)C)C(C)C)o1,0%,i,-1%,-16%,0%
Cc1cc(C)nc(NC(=O)/C=C/c2ccccc2Cl)n1,53%,i,-6%,/,8.9µM*
COc1ccccc1-c1sc2cc3c(cc2c1-c1ccc(OCCN2CCCCC2)cc1)OCO3,?,?,?,-20%,0%
COc1ccc(-c2cn3cc(C)ccc3n2)cc1OC,-11%,?,2%,?,-1%
